Laboratory results as given in the supplement of paper PMC7411640.
Structures can show the parent of a compound that is named as a salt.

System: MDA-MB-468
Assay: phospho-S6 immunofluorescence (DAPI-normalised), per-plate z-score; higher = higher phospho-S6 signal (less pathway suppression)
Settings: 24 h
Protocol: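 GPCR-targeted compound library (MedChemExpress HY-L006) tested on MDA-MB-468 PTEN-null TNBC cells in 384-well plates at 0.1, 1 or 10 uM, combined with vehicle, GDC0941 450 nM or lapatinib 1 uM, for 24 h. Phospho-S6 (S240/244) immunofluorescence normalised to DAPI and expressed as a per-plate z-score; values are the mean of biological triplicates.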

SMILES | phospho-S6 immunofluorescence (z-score) (co-treatment: GDC0941 450 nM) | phospho-S6 immunofluorescence (z-score) (co-treatment: lapatinib 1 uM) | phospho-S6 immunofluorescence (z-score) (co-treatment: vehicle)
CCCc1nc2c(C)cc(-c3nc4ccccc4n3C)cc2n1Cc1ccc(-c2ccccc2C(=O)O)cc1 [Telmisartan] (compound 10 µM) | 0.54 | 1.6 | 0.35
CCOCCn1c(C2CCN(CCc3ccc(C(C)(C)C(=O)O)cc3)CC2)nc2ccccc21 [Bilastine] (compound 10 µM) | 0.51 | 0.94 | -0.28
COc1ccc(CC(C)NCC(O)c2ccc(O)c(NC=O)c2)cc1 (stereo not drawn) [Formoterol (Fumarate)] (compound 10 µM) | 1.08 | 0.77 | 0.16
CC(C)NCC(O)c1ccc(O)c(O)c1 (stereo not drawn) [Isoprenaline (hydrochloride)] (compound 10 µM) | 0.63 | 2.74 | 1.65
CN(C)CC/C=C1/c2ccccc2COc2ccc(CC(=O)O)cc21 [Olopatadine (hydrochloride)] (compound 10 µM) | 0.01 | 0.08 | -0.35
CC(C)(Cc1ccc2ccccc2c1)NC[C@@H](O)COc1cccc(Cl)c1C#N [NPS-2143 (hydrochloride)] (compound 10 µM) | -6 | -12.2 | -9.7
NC1=NCC2c3ccccc3Cc3ccccc3N12 (stereo not drawn) [Epinastine] (compound 10 µM) | -0.05 | -0.81 | 0.35
O=C(O[C@@H]1C[C@@H]2C[C@H]3C[C@H](C1)N2CC3=O)c1c[nH]c2ccccc12 [Dolasetron] (compound 10 µM) | -0.34 | -0.11 | -0.46
C=C[C@@]1(C)CC(=O)[C@]2(O)[C@@]3(C)[C@@H](O)CCC(C)(C)[C@@H]3[C@H](O)[C@H](OC(C)=O)[C@@]2(C)O1 [Forskolin] (compound 10 µM) | 1.82 | 2.65 | 0.23
CN(C)C(=O)C(CCN1CCC(O)(c2ccc(Cl)cc2)CC1)(c1ccccc1)c1ccccc1 [Loperamide (hydrochloride)] (compound 10 µM) | -1.31 | -3.22 | -0.37
CCCN(CCc1cccs1)[C@H]1CCc2c(O)cccc2C1 [Rotigotine] (compound 10 µM) | 0.53 | -0.05 | -0.73
OCCOCCN1CCN(C(c2ccccc2)c2ccc(Cl)cc2)CC1 (stereo not drawn) [Hydroxyzine (dihydrochloride)] (compound 10 µM) | 0.45 | -0.69 | 0.24
CCCN(CCC)CCc1cccc2c1CC(=O)N2 [Ropinirole (hydrochloride)] (compound 10 µM) | 0.64 | 1.04 | 1.01
COc1cccc(CCc2ccccc2OCC(CN(C)C)OC(=O)CCC(=O)O)c1 (stereo not drawn) [Sarpogrelate (hydrochloride)] (compound 10 µM) | 0.63 | -0.51 | -0.15
OC(CCCN1CCCCC1)(c1ccccc1)c1ccccc1 [Diphenidol (hydrochloride)] (compound 10 µM) | 0.19 | 1.09 | 0.38
CC(C)(N)C(=O)N[C@H](COCc1ccccc1)C(=O)N1CCC2(CC1)CN(S(C)(=O)=O)c1ccccc12 [Ibutamoren (Mesylate)] (compound 10 µM) | -2.77 | -7.75 | -5.38
CCOC(=O)O[C@]1(C(=O)OCCl)CC[C@H]2[C@@H]3CCC4=CC(=O)C=C[C@]4(C)[C@H]3[C@@H](O)C[C@@]21C [Loteprednol Etabonate] (compound 10 µM) | -0.86 | 0.31 | -1.08
COc1ccc2[nH]cc(CCNC(C)=O)c2c1 [Melatonin] (compound 10 µM) | -1.25 | 0.24 | -0.21
CCN(CC)CC#CCOC(=O)C(O)(c1ccccc1)C1CCCCC1 (stereo not drawn) [Oxybutynin (chloride)] (compound 10 µM) | 1.35 | 0.51 | 0.53
COCCc1ccc(OCC(O)CNC(C)C)cc1 (stereo not drawn) [Metoprolol (Succinate)] (compound 10 µM) | 0.44 | -0.38 | 1.15
CC[C@H](NC(=O)c1c(O)c(-c2ccccc2)nc2ccccc12)c1ccccc1 [Talnetant] (compound 10 µM) | 0.6 | 0.47 | 0.13
CCc1nc2c(C)nc(C)cc2n1-c1ccc(CCNC(=O)NS(=O)(=O)c2ccc(C)cc2)cc1 [Grapiprant] (compound 10 µM) | -0.05 | -0.15 | -0.51
NC(=O)[C@@H]1CCCC[C@@H]1C(=O)Nc1ccc(Cl)c(Cl)c1 (compound 10 µM) | 0.33 | -0.14 | 0.47
Cc1noc(NS(=O)(=O)c2ccc(N)cc2)c1C [Sulfisoxazole] (compound 10 µM) | 1.15 | -0.03 | 0.55
CCN(CC)CC#CCOC(=O)C(O)(c1ccccc1)C1CCCCC1 (stereo not drawn) [Oxybutynin] (compound 10 µM) | -0.77 | 0.75 | -0.04
COc1nc(C)nc(Cl)c1NC1=NCCN1 [Moxonidine] (compound 10 µM) | 0.49 | 0.68 | 0.7

SMILES | phospho-S6 immunofluorescence (z-score) (co-treatment: GDC0941 450 nM) | phospho-S6 immunofluorescence (z-score) (co-treatment: lapatinib 1 uM) | phospho-S6 immunofluorescence (z-score) (co-treatment: vehicle)
Cc1ccc(OCC(O)C(C)NC(C)C)c2c1CCC2 (stereo not drawn) [ICI 118,551 (hydrochloride)] (compound 10 µM) | 1.2 | -1.56 | 0.46
CCCCCCn1c(O)c(N=NC(=O)c2ccccc2)c2ccccc21 (compound 10 µM) | -2.97 | -0.75 | 0.59
O=C(Nc1cccc(Cl)c1)c1ccccn1 (compound 10 µM) | -1.46 | 0.72 | -0.86
Nc1nccc(/C=C/c2ccccc2)n1 (compound 10 µM) | -1.32 | -0.81 | 0.3
Cc1nc(C#Cc2cccnc2)cs1 [MTEP (hydrochloride)] (compound 10 µM) | -0.31 | -0.65 | -0.75
NC(=O)NC1NC(=O)NC1=O (stereo not drawn) [Allantoin] (compound 10 µM) | 0.67 | 0.13 | -0.01
Cc1nc2ccc(NC(=O)Nc3ccnc4cccnc34)cc2o1 (compound 10 µM) | 0.6 | -1.8 | 0.79
CCC(=O)O[C@]1(C(=O)SCF)[C@H](C)C[C@H]2[C@@H]3C[C@H](F)C4=CC(=O)C=C[C@]4(C)[C@@]3(F)[C@@H](O)C[C@@]21C [Fluticasone (propionate)] (compound 10 µM) | 0.26 | -0.29 | -0.43
Cc1cc(NC(=O)NCCN2CCC(O)(Cc3ccccc3)CC2)c2ccccc2n1 [Palosuran] (compound 10 µM) | -1.78 | -2.21 | -0.2
OCCNC1CCCc2c1[nH]c1ccc(-c3ccccc3)cc21 (stereo not drawn) (compound 10 µM) | -5.16 | -8.66 | -9.39
Oc1ccc(C2CNCCc3c2cc(O)c(O)c3Cl)cc1 (stereo not drawn) [Fenoldopam (mesylate)] (compound 10 µM) | 1.13 | -0.01 | 0.83
Cc1cc(O[C@@H](CCC(F)(F)F)c2ccc(C(=O)NCCC(=O)O)cc2)cc(C)c1-c1ccc(C(C)(C)C)cc1 [Adomeglivant] (compound 10 µM) | -4.72 | -7.2 | -6.79
C[C@](N)(Cc1ccc(O)c(O)c1)C(=O)O (compound 10 µM) | -0.58 | 0.11 | -0.1
Cc1cccn2c(=O)c(C=C(C#N)c3nc4ccccc4s3)c(Oc3ccc(F)cc3)nc12 (compound 10 µM) | 0.33 | 1.14 | -0.48
OC(CNCC(O)C1CCc2cc(F)ccc2O1)C1CCc2cc(F)ccc2O1 (stereo not drawn) [Nebivolol (hydrochloride)] (compound 10 µM) | -2.5 | -3.76 | -2.22
CC(=O)OCC(=O)[C@@]12N=C(C)O[C@@H]1C[C@H]1[C@@H]3CCC4=CC(=O)C=C[C@]4(C)[C@H]3[C@@H](O)C[C@@]12C [Deflazacort] (compound 10 µM) | -0.99 | -0.57 | -0.08
O=C(NCC(=O)N1CC[C@H](N[C@H]2CC[C@@](O)(c3ccc(-c4ncccn4)cn3)CC2)C1)c1cccc(C(F)(F)F)c1 (compound 10 µM) | -0.86 | -0.77 | 0.76
C[C@@H](O[C@H]1OCCN(Cc2nn(P(=O)(O)O)c(=O)[nH]2)[C@H]1c1ccc(F)cc1)c1cc(C(F)(F)F)cc(C(F)(F)F)c1 [Fosaprepitant (dimeglumine)] (compound 10 µM) | -2.28 | -0.65 | 0.39
CC(C)[C@H](NC(=O)[C@H](CCCN=C(N)N)NC(=O)[C@@H](N)CC(=O)O)C(=O)N[C@@H](Cc1ccc(O)cc1)C(=O)N[C@H](C(=O)N[C@@H](Cc1cnc[nH]1)C(=O)N1CCC[C@H]1C(=O)N[C@@H](Cc1ccccc1)C(=O)O)C(C)C [Angiotensin II 5-valine] (compound 10 µM) | 1.16 | 0.49 | 0.07
CNCC(O)c1ccc(O)c(O)c1 [L-Epinephrine] (compound 10 µM) | 0.44 | 2.36 | -0.3
CCN(Cc1ccncc1)C(=O)C(CO)c1ccccc1 (stereo not drawn) [Tropicamide] (compound 10 µM) | 0.17 | 1.42 | -0.17
C[C@H](NC(=O)C(C)(C)Oc1ccc(C(F)(F)F)cn1)[C@@H](Cc1ccc(Cl)cc1)c1cccc(C#N)c1 [Taranabant] (compound 10 µM) | -4.19 | -2.35 | -2.4
O=C(O)CC1CCC2(CC1)CCN(c1cc(OC(F)(F)F)ccc1Cl)CC2 (compound 10 µM) | 0.09 | 0.11 | 0.22
CN(C)CCC(c1ccc(Cl)cc1)c1ccccn1 (stereo not drawn) [Chlorpheniramine (maleate)] (compound 10 µM) | -5.85 | -10.5 | -8.97
CN(C)N(C)C(=O)[C@@]1(Cc2ccccc2)CCCN(C(=O)[C@@H](Cc2c[nH]c3ccccc23)NC(=O)C(C)(C)N)C1 [Anamorelin (hydrochloride)] (compound 10 µM) | -1.14 | -0.96 | -0.1
